From PubChem BioAssay (Tox21)
Activity calls are given as the source filed them. Where a call stands in place of a potency, no number is given. Calls follow the shape of the full dose curve.

What follows are compounds tested against Acetylcholinesterase (Homo sapiens) (UniProt P22303) (assay: Acetylcholinesterase (AChE) small molecule antagonists: enzyme-based qHTS assay (AID 1347397; also: nearly all actives have a fitted effect of over 55% in size)). Details: Potency: AChE enzyme activity inhibition; outcome: AChE enzyme activity inhibition; series mostly up to 115 µM.
Description: National Center for Advancing Translational Sciences [NCATS]
Division of Preclinical Innovation [DPI]
U.S. Environmental Protection Agency [EPA]
National Institutes of Environmental Health Sciences [NIEHS]
National Toxicology Program [NTP]
U.S. Food and Drug Administration [FDA]
Acetylcholinesterase (AChE) is the primary cholinesterase in the body that hydrolyzes a key neurotransmitter, acetylcholine. Inhibition of AChE activity can lead to neurotoxicity. The known inhibitors include organophosphorous pesticides (OP), chemical warfare agents, drugs, and various phytochemicals.
An enzyme-based assay with the recombinant human AChE and Amplite Colormetric acetylcholinesterase assay kit (AAT Bioquest, Sunnyvale, CA) was used to evaluate the chemicals in the Tox21 10K library that inhibit AChE activity. The assay uses 5, 5-dithiobis-(2-nitrobenzoic acid) (DTNB) to quantify the thiocholine produced from the hydrolysis of acetylthiocholine by AChE.
Tox21 Assay Protocol Summary:
For the enzyme-based AChE assay, recombinant human AChE (50 mU/mL) in 4 uL/well was dispensed into black, clear-bottom 1536-well plates using a Multidrop Combi dispenser (Thermo Scientific, MA). Then, 23 nL of compound or DMSO (vehicle control) was transferred into the assay plates by a Pintool Station (Wako Automation, CA). The plates were incubated for 30 min at room temperature, followed by the addition of 4 uL of colorimetric detection cocktail solution (DTNB, acetylthiocholine) into each well using a Flying Reagent Dispenser (Beckman Coulter, CA) and then 10 min incubation at room temperature.
Potency is read from the fitted curve at half-maximal effect.

Chain of Acetylcholinesterase (Homo sapiens) (P22303 whole entry, looked up): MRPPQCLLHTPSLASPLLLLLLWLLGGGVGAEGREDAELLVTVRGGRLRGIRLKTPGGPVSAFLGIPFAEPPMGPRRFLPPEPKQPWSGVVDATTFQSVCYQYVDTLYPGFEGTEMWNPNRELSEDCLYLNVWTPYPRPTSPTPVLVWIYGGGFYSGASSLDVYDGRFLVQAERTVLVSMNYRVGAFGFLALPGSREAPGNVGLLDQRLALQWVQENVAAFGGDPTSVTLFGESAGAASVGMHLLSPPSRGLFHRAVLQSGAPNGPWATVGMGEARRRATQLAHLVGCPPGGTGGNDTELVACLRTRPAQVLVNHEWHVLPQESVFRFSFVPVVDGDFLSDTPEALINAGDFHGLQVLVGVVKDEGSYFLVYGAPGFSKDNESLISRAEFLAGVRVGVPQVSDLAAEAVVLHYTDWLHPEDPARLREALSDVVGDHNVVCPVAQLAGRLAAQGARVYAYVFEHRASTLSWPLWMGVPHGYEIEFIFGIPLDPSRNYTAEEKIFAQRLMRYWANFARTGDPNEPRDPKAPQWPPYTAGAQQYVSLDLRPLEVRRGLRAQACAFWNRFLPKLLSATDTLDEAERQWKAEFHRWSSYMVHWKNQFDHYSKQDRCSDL

| Compound | Potency |
| --- | --- |
| CCc1oc2ccccc2c1C(=O)c1cc(Br)c(O)c(Br)c1 | inactive |
| CCn1c2ccccc2c2cc([N+](=O)[O-])ccc21 | inactive |
| N#CCC(=O)O | inactive |
| CCO[Si](CCCN)(OCC)OCC | inactive |
| CCCCOC(=O)C(C)OC(=O)CCC (stereo not given) | inactive |
| CC[C@]12CCCN3CCc4c(n(c5ccccc45)C(=O)C1)[C@@H]32 | inactive |
| CC1(C)CO[C@@H](CC(=O)O)CN1 | inactive |
| O=C1c2ccccc2C(=O)C1c1nc2ccccc2c(Br)c1O | inactive |
| NS(=O)(=O)c1cc2c(cc1Cl)NC(C1CC3C=CC1C3)NS2(=O)=O (stereo not given) | inactive |
| O=C(O)COC(=O)Cc1ccccc1Nc1c(Cl)cccc1Cl | inactive |
| NCC(=O)CCC(=O)O | inactive |
| Cn1sccc1=O | inactive |
| COc1ccc2cc1Oc1cc3c(cc1OC)CC[N+](C)(C)[C@H]3Cc1ccc(cc1)Oc1c(OC)c(OC)cc3c1[C@@H](C2)[N+](C)(C)CC3 | inactive |
| O=[N+]([O-])c1ccc(CCO)cc1 | inactive |
| NNC(=O)CP(=O)(c1ccccc1)c1ccccc1 | inactive |
| C=C(C)C(=O)O | inactive |
| Nc1ccccc1Nc1ccccc1 | inactive |
| CCCCCC1Nc2cc(C(F)(F)F)c(S(N)(=O)=O)cc2S(=O)(=O)N1 (stereo not given) | 21.9 µM (active) |
| C=CC(C)(CCC=C(C)C)OC(=O)/C=C/c1ccccc1 (stereo not given) | inactive |
| CC(=O)NCc1c(I)c(NC(C)=O)c(I)c(C(=O)O)c1I | inactive |

| Compound | Potency |
| --- | --- |
| CN1C(=O)CC[C@H]1c1cccnc1 | inactive |
| CCCC(C)C(=O)OCC (stereo not given) | inactive |
| CCCCC(CC)COC(=O)c1ccccc1C(=O)O (stereo not given) | inactive |
| CC(C)OC(=O)CCC(=O)OC(C)C | inactive |
| C=CC(C)(O)CCC=C(C)C (stereo not given) | inactive |
| CCN=C1C=CC(=C(c2ccc(N(CC)CC)cc2)c2ccc(N(CC)CC)cc2)c2ccccc21 | 19.9 µM (active) |
| Oc1c(Cl)ccc(Cl)c1Cl | inactive |
| CC(C)(c1ccc(O)cc1)c1ccc(O)cc1 | inactive |
| CN(c1nccc(=O)[nH]1)C1CCN(c2nc3ccccc3n2Cc2ccc(F)cc2)CC1 | inactive |
| CC[C@]1(O)C[C@H]2CN(CCc3c([nH]c4ccccc34)[C@@](C(=O)OC)(c3cc4c(cc3OC)N(C=O)[C@H]3[C@@](O)(C(=O)OC)[C@H](OC(C)=O)[C@]5(CC)C=CCN6CC[C@]43[C@@H]65)C2)C1 | inactive |
| COc1ccc(C(c2ccc(OC)cc2)C(Cl)(Cl)Cl)cc1 | inactive |
| CC(C)=CC1CC(C)CCO1 (stereo not given) | inactive |
| CC(CO)(CO)C(=O)O | inactive |
| CNS(=O)(=O)CCc1ccc2[nH]cc(C3CCN(C)CC3)c2c1 | inactive |
| C[C@@H](Oc1ccc(CNC(=O)c2cccnc2Oc2ccc3c(c2)OCO3)c(F)c1)C(=O)O | inactive |
| CN(C)c1ccncc1 | inactive |
| Cc1cc(C)c(C(=O)O)c(C)c1 | inactive |
| COCCOCC(OC)OC | inactive |
| CC1=C(Br)C(=O)C(Br)=C/C1=C(/c1ccccc1S(=O)(=O)O)c1cc(Br)c(O)c(Br)c1C | inactive |
| CCC(C)c1nccnc1OC (stereo not given) | inactive |
